Among the data in PubChem BioAssay (NCI) are growth values, retold here.

SMILES strings stand for the structures. Compounds without any hit were thinned out: in the full panel of roughly 83,000, 20% have a hit.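 Results are percent growth after 48 hours of single-concentration exposure. 100 means growth as in untreated cells, lower positive values show inhibition; negative values down to -100 show cell death.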 Values without a mark were called inactive. The source made the active and inactive calls. How the source made its calls: active means growth percent below 10; inactive means the rest.

Holding throughout (assay): NCI-60 one-dose screen, 48 h (100 = growth as untreated, 0 = no growth, -100 = all killed)
What all share (settings): 10 µM unless noted

The subject of assay [1] is SK-MEL-2 melanoma.
For assay [2], the system named is EKVX NSCLC.
The subject of assay [3] is SN12C renal.
The subject of assay [4] is UO-31 renal.
For assay [5], the system named is TK-10 renal.
For assay [6], the system named is ACHN renal.
The test system of assay [7] is CAKI-1 renal.
The subject of assay [8] is A498 renal.
Assay [9] concerns CCRF-CEM leukemia.
Assay [10] concerns MOLT-4 leukemia.
The subject of assay [11] is SR leukemia.
Assay [12] relates to RPMI-8226 leukemia.
In assay [13] the test system is OVCAR-8 ovarian.
Assay [14] concerns OVCAR-5 ovarian.
Assay [15] has as its system OVCAR-4 ovarian.
For assay [16], the system named is SK-OV-3 ovarian.
Assay [17] deals with IGROV1 ovarian.
Assay [18] relates to OVCAR-3 ovarian.
The subject of assay [19] is HS 578T breast.
For assay [20], the system named is NCI/ADR-RES ovarian.

Regarding `COc1cccc(C2C(C#N)=C(N)Oc3c2ccc2ccccc32)c1` (stereo not given), the growth in assay [1] was 40%; in [2] it was 53.1%; in assay [3] it was 24.2%; in [4], 43%; in [5], 62%; in [6], 25.8%. The growth in assay [7] is 30.1%; in assay [8], 45.1%; in [9], 8.64% (active); in assay [10], 12.3%; in [11] it was 18.1%; in assay [12], 20.7%. For the same molecule, the growth in assay [13] is 21.4%; in assay [14], 40.5%; in assay [15], 66.2%; in assay [16], 40.1%; in [17], 18.3%; in assay [18], -8.8% (active). The results for the growth in assay [19] and in [20] were 52.1% and 6.19% (active), respectively.
Turning to `COc1ccc(NC(=O)c2ccc(NC3=C(c4ccc(Cl)cc4)C(=O)NC3=O)cc2)cc1`, the growth is 70.4% in assay [1]; 84.7% in assay [2]; 88.6% in [3]; 64.6% in assay [4]; 82.8% in [5]; 85.9% in assay [6]. Further, the growth in assay [7] is 83.9%; in [8] it was 87.5%; in assay [9], 85.1%; in assay [10], 52.6%; in [11], 57.1%; in assay [12] it was 73.8%. Besides, the growth in assay [13] is 84.8%; in assay [14], 100%; in [15] it was 84.1%; in assay [16] it was 69.8%; in [17], 92.8%; in assay [18] it was 89.2%. Also, the growth in assay [19] is 102%; in [20], 88.3%.
For the molecule `COc1ccc(NC(=O)c2sc3nc(C)c(C(=O)c4ccccc4)cc3c2N)cc1`, the growth in assay [1] was 88.8%; in assay [2], 94.7%; in assay [3] it was 99.5%; in [4], 90%; in assay [5], 86.6%; in assay [6] it was 95.1%. Besides, the growth in [7] was 92.9%; in assay [8], -9.31% (active); in [9] it was 95%; in assay [10] it was 88.5%; in assay [11] it was 81.2%; in assay [12], 101%. Further, the growth in assay [13] was 101%; in assay [14], 82.8%; in assay [15], 91.1%; in assay [16], 92.6%; in assay [17], 101%; in assay [18], 103%. Further, the growth in assay [19] is 83.5%; in [20], 108%.
Turning to `Oc1c(Cl)cc(Cl)c2ccc(CN3CCNCC3)nc12`, the growth in assay [1] is 66.8%; in assay [2] it was 48.7%; in assay [3] it was 42.8%; in [4] it was 3.7% (active); in assay [5], 56.3%; in [6] it was 31.1%. Besides, the growth is 21.8% in assay [7]; 63.3% in assay [8]; 36.1% in assay [9]; 39.7% in assay [10]; 25.6% in assay [11]; 39.4% in assay [12]. The growth is 27.5% in assay [13]; 82.4% in [14]; 37.7% in assay [15]; 52.8% in assay [16]; 43.3% in [17]; 42.9% in assay [18]. Besides, the growth in assay [19] is 70.4%; in assay [20] it was 5.37% (active).
On to `COc1ccc(-c2csc(NC(=O)CSc3nc(C)cc(=O)[nH]3)n2)cc1`, for which the growth is 103% in [1]; 96.1% in assay [2]; 98.2% in assay [3]; 99% in assay [4]; 107% in assay [5]; 105% in assay [6]. For the same molecule, the growth in [7] was 109%; in assay [8], 103%; in assay [9], 106%; in assay [10] it was 110%; in [11], 118%; in assay [12], 96%. The growth was 102% in assay [13]; 112% in assay [14]; 104% in assay [15]; 102% in [16]; 101% in [17]; 103% in assay [18]. For the same molecule, the figures for the growth in [19] and in assay [20] were 96.8% and 96.9%, respectively.
With `N#C/C(=N\Nc1ccccc1)C(=O)Nc1cc(-c2ccccc2)nn1-c1ccccc1`, the growth in assay [1] was 22.6%; in assay [2] it was 28.3%; in assay [3] it was 3.41% (active); in assay [4], 29.7%; in [5] it was 38.6%; in assay [6], 39%. For the same molecule, the growth in [7] is 37.9%; in assay [8], 1.62% (active); in assay [9], 26.6%; in [10], 33.3%; in assay [11] it was 62.3%; in [12], 18.5%. The growth is 40.6% in assay [13]; 72.2% in assay [14]; 22.1% in assay [15]; 31.3% in [16]; 30.6% in assay [17]; 12.4% in assay [18]. In addition, the growth in [19] is 41.9%; in assay [20] it was 41.5%.
For the molecule `CC(=O)CC(=O)c1ccccc1.[Cu+2]`, the growth in assay [1] was 107%; in assay [2] it was 99.4%; in [3] it was 105%; in assay [4] it was 94.5%; in [5], 103%; in assay [6], 104%. Besides, the growth was 101% in assay [7]; 141% in assay [8]; -10.7% (active) in [9]; 91.7% in assay [10]; 51.8% in assay [11]; 97.8% in [12]. The growth is 110% in assay [13]; 107% in assay [14]; 106% in assay [15]; 82.4% in [16]; 87% in assay [17]; 114% in [18]. Besides, the figures for the growth in assay [19] and in assay [20] were 119% and 104%, respectively.
`Brc1ccc(-c2nn(-c3ccccc3)cc2-c2nn[nH]n2)s1`: the growth in [1] was 96.2%; in assay [2], 83.5%; in assay [3], 80%; in assay [4] it was 52.8%; in assay [5], 102%; in [6], 89.5%. The growth in assay [7] was 88.1%; in [8], 65.7%; in assay [9] it was 90.9%; in [10], 99.1%; in assay [11], 87.4%; in [12], 89.5%. For the same molecule, the growth in assay [13] was 96.3%; in assay [14] it was 108%; in assay [15], 92.7%; in assay [16], 98.2%; in assay [17] it was 102%; in assay [18] it was 96.5%. In addition, the growth was 89.9% in [19] and 103% in assay [20].
